Source: PubChem BioAssay (Tox21)
Values without a mark were called inactive. Calls of active or inactive are those of the source. Calls come from the whole dose curve; as a rule, active = well fitted curve in the direction sought with a large enough effect in the repeat runs; inconclusive = weak or mixed curves; inactive = flat fitted curve, though single readings scatter.

Experiment: qHTS assay to test for compound auto fluorescence at 535 nm (green) in HEK293 cell free culture (AID 720682)
Conditions: cell-free medium, green autofluorescence 485/535 nm, stronger effect = higher value; series mostly up to 91.3 µM; activity change: at the top concentration
From the text: U.S. Tox21 Program National Center for Advancing Translational Sciences [NCATS] NIH Chemical Genomics Center [NCGC] U.S. Environmental Protection Agency [EPA] National Institutes of Environmental Health Sciences [NIEHS] National Toxicology Program [NTP] U.S. Food and Drug Administration [FDA] Tox21 Assay Overview: Compound auto fluorescence often interferes with screening of the compound library against various biological targets and signaling pathways. Some of these compounds may have fluorophoric properties. Such properties may interfere with the assay outputs resulting in false positives and/or negatives. To decrease such complications and ensure the compound activities are relevant in terms of biological response, the Tox21 10K compound library was screened for auto fluorescence. From the fluorophores used as reporter signals in our screening assays, the auto fluorescence equivalencies of compounds against three fluorophores have been evaluated: Triamterene, Fluorescein and Rose Bengal sodium for blue, green and red fluorescence, respectively. The fluorescence intensities were measured using Excitation/Emission wavelengths at 405/460nm, 485/535nm and 540/590nm for blue, green and red labels, respectively. This assay includes the green fluorescence data.
Tox21 Assay Protocol Summary: 5 uL of culture medium (DMEM containing 10% FBS) per well was dispensed into black wall/clear bottom 1536-well plates using a Multidrop Combi Dispenser (ThermoFisher Scientific, Waltham, MA). After 23 nL compound or DMSO vehicle was transferred into assay plate by a pintool work station (Kalypsys, San Diego, CA), fluorescence intensities in the assay plates were measured by an Envision (PerkinElmer, Shelton, CT) plate reader using three labels for measuring blue, green and red fluorescence at […] 460, 535 and 590nm respectively.
% is set by controls: 0 for no effect and ±100 for the full control effect.

Structure (SMILES)	activity change	outcome
COc1cc(C(=O)NC2CCN(C)CC2)ccc1Nc1ncc2c(n1)N(C1CCCC1)CC(F)(F)C(=O)N2C	-0.07%	–
CC(C)=CCC1C(=O)N(c2ccccc2)N(c2ccccc2)C1=O	-0.362% [at 46 µM]	–
O=C1c2ccccc2C(=O)N1CCc1noc(-c2ccc(CN3CCCCCC3)s2)n1	0.0078%	–
CCC1CO1 (stereo not given)	0.0622%	–
CN1CCCN=C1COC(=O)C(O)(c1ccccc1)C1CCCCC1 (stereo not given)	-0.0331% [at 46 µM]	–
CCC(=O)C1CC(C(C)C)CC=C1C (stereo not given)	-0.144%	–
CC(CCC(=O)O)C(=O)O (stereo not given)	-0.0962%	–
C=Cc1ccc(S(=O)(=O)O)cc1	–	inactive
CN1C(=O)OC(C)(C)C1=O	–	inactive
O=C(CCCN1CC=C(n2c(=O)[nH]c3ccccc32)CC1)c1ccc(F)cc1	0.0064% [at 46 µM]	–
COC(=O)CCS	0.0104%	–
O=C(O)CCCCCCCCCCCBr	0.0209%	–
Cc1c(C)c2c(c(C)c1OC(=O)CCC(=O)OCCO)CC[C@@](C)(CCC[C@H](C)CCC[C@H](C)CCCC(C)C)O2	-0.137% [at 46 µM]	–
CC[C@]1(O)C[C@H]2CN(CCc3c([nH]c4ccccc34)[C@@](C(=O)OC)(c3cc4c(cc3OC)N(C=O)[C@H]3[C@@](O)(C(=O)OC)[C@H](OC(C)=O)[C@]5(CC)C=CCN6CC[C@]43[C@@H]65)C2)C1	0.103% [at 46 µM]	–
CCC1NC(=O)c2cc(S(N)(=O)=O)c(Cl)cc2N1 (stereo not given)	-0.178% [at 18.6 µM]	–
Clc1ccc(Nc2nnc(Cc3ccncc3)c3ccccc23)cc1	–	inactive
COc1ccccc1N1CCN(CC(O)COc2cccc3ccccc23)CC1 (stereo not given)	0.025% [at 46 µM]	–
C=CC(=O)OCC1CC2CC1C1CCC(COC(=O)C=C)C21 (stereo not given)	0.112%	–
COc1cc(Nc2c(C#N)cnc3cc(OCCCN4CCN(C)CC4)c(OC)cc23)c(Cl)cc1Cl	-0.0833% [at 46 µM]	–
CCCCC(CC)CN (stereo not given)	0.0265% [at 95.7 µM]	–

Structure (SMILES)	activity change	outcome
Cc1ccccc1S	0.137%	–
O=C(Nc1cccc2c(=O)cc(-c3nn[nH]n3)oc12)c1ccc(OCCCCc2ccccc2)cc1	0.0414% [at 46 µM]	–
FC(F)(F)c1ccccc1Cl	-0.0091% [at 95.7 µM]	–
Cc1ccc2c(Br)cc(Br)c(O)c2n1	0.016% [at 46 µM]	–
O=C1c2ccccc2C(=O)C1(O)O	0.0712%	–
CCCCCCCCCCC(=O)O	0.0848% [at 95.7 µM]	–
COc1ncnc(NS(=O)(=O)c2ccc(N)cc2)c1OC	-0.098% [at 46 µM]	–
C1COC1	0.0646%	–
O=C(CCc1ccc(O)cc1)c1c(O)cc(O)cc1O	0.103% [at 95.7 µM]	–
O=C1c2ccccc2C(=O)c2c(O)c(O)cc(O)c21	0.635%	–
Oc1cccc(Nc2ccccc2)c1	-0.0689% [at 95.7 µM]	–
CN1C(=O)N(c2ccccc2Br)Cc2cnc(Nc3ccc4c(c3)OCC(CO)O4)nc21 (stereo not given)	-0.0562%	–
CCC1(CO)COCOC1	0.047%	–
CC1CC(C)C(=O)C1=O (stereo not given)	0.0536%	–
Nc1nc2ccc([N+](=O)[O-])cc2s1	-0.184%	–
O=C1CCCCCCCCCCOCCCCO1	0.0826%	–
CCCCCCNC(=O)n1cc(F)c(=O)[nH]c1=O	-0.037% [at 46 µM]	–
CC(=O)Oc1ccc([N+](=O)[O-])cc1CCl	0.0056%	–
O=C(O)c1ccc(OCCCOc2ccc(C(=O)O)cc2)cc1	0.0162% [at 46 µM]	–
CCCC(C(=O)OCCN(CC)CC)(c1ccccc1)c1ccccc1	0.0474% [at 46 µM]	–
